# Source: PubChem BioAssay (NCI)
# The panel holds about 79,000 compounds, 15% with a hit somewhere; the sample as a whole holds those more often. A number with no mark means an inactive call. The source made the active and inactive calls. Cut-off read from the data, not from the text of the source: active = growth inhibition above about 70%; inactive = the rest.
# Assay: NCI Yeast Anticancer Drug Screen. Data for the mec2-1 strain (AID 157)
# Conditions: S. cerevisiae mec2-1 strain, at 50.0 µM, hits give high values
# Outline: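 Using mec2-1 yeast: add compound, measure growth, express inhibition versus vehicle-treated cultures.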
row,Compound,growth inhibition
1,O=C1C(CN2CCCCC2)CCC1CN1CCCCC1 (stereo not given),15%
2,CC1CC[N-]CC1.CC1CC[N-]CC1.[Cl][Pt+2][Cl],-6.7%
3,COc1cc2c(c(OC)c1OC)-c1ccc(OC)c(=O)cc1C(NC(=O)CCCCCNc1ccc(N=[N+]=[N-])cc1[N+](=O)[O-])CC2 (stereo not given),84.4% (active)
4,C(=N\NC1=NCCCN1)/c1ccc2ccccc2c1,1.65%
5,C[n+]1c(/C=C\c2ccc(O)cc2)cc(C(N)=O)c2ccccc21,11.8%
6,Cc1ncc(CN2CSC(CCO)C2C)c(N)n1 (stereo not given),8.4%
7,Nc1cc(Cl)c(N)c(Cl)c1,-21.6%
8,N#Cc1cccc(-c2ccc(-c3ccccc3)o2)c1,27.4%
9,CC1CN=C(N(C(=O)Nc2ccc(Cl)c(Cl)c2)c2ccccc2)S1 (stereo not given),3.6%
10,OCC1CC1c1ccccc1 (stereo not given),-0.65%
11,CCN(CC)C1=C(C)S(=O)(=O)C1c1ccc(C)cc1 (stereo not given),-12.6%
12,CN(C)c1ccc(C=Nc2cc(Cl)ccc2O)cc1,23.2%
13,Oc1ccc(C=NCCN=Cc2ccc(O)cc2)cc1,-17.4%
14,CCCOC(=O)c1ccnc(C(=O)OCCC)c1,4.85%
15,CCn1c2ccc(C=O)cc2c2cc([N+](=O)[O-])ccc21,-2.1%
16,c1ccc(C(N=NC(c2ccccc2)c2ccccc2)c2ccccc2)cc1,-10.3%
17,CC1(C)C(=O)/C=C\C(=O)C(C)(C)C(=O)/C=C\C(=O)C(C)(C)C2=CC=C(O2)C(C)(C)C(=O)/C=C\C1=O,12.2%
18,CNC1C(=O)C(C)C(O)(C(CC(C)C(O)/C=C/C=C/CNC(=O)C(C)(C)C(O)\C(C)=C/C=C\C=C\Cc2cnc(C)o2)OC)C12C(=O)OC2COC (stereo not given) (tested in a mixture with another compound),-22.1%
19,C=CCNC(=O)C(=O)NCC=C,-16.2%
20,O=C(Nc1ccccc1Cl)Nc1ccccc1Br,11.7%

row,Compound,growth inhibition
1,CS(=O)(=O)Oc1ncc(Cl)cc1Cl,2%
2,O=[N+]([O-])c1ccc(OCCCCCBr)c(Cl)c1,47.1%
3,COc1ccc(N/N=C2\CCOc3ccc(C)cc3C2=O)cc1,27.8%
4,Cc1ccc(S(=O)(=O)Oc2nc3nc4ccccc4nc3nc2OS(=O)(=O)c2ccc(C)cc2)cc1,-2%
5,COc1ccn(C2OCCC(OC(C)=O)C2O)c(=O)n1 (stereo not given),-24.1%
6,Cc1ccc(O)c(O)c1,-13.1%
7,CCc1ccc2[nH]nc(CCC(=O)O)c(=O)c2c1,-4.7%
8,O=C1Nc2ccccc2C2=C3CCCCC3=NNC12 (stereo not given),93.8% (active)
9,O=Cc1cccc(OC(=O)Nc2ccccc2)c1,24.8%
10,CCCN=C(C(C)=O)N(C)C,1.3%
11,CC1SC2(C(=O)Nc3ccccc32)N(c2ccc(Cl)cc2)C1=O (stereo not given),10.3%
12,CC(C)C1CCC(C)(C=O)C1 (stereo not given),-0.5%
13,Cc1cc2nc3n(c2cc1C)C(=O)c1cc2ccccc2cc1-3,0.6%
14,CC1=CC(C)(C)NC(=S)N1CCO,-18.6%
15,Cc1cc2nc3c(=O)[nH]c(=O)nc-3n(CCOC(=O)CCC(=O)O)c2cc1C,9.45%
16,O=c1c(Cl)cc(Cl)cn1S(=O)(=O)c1ccc([N+](=O)[O-])cc1,95.3% (active)
17,COC(=O)C(=O)C1(C)CCc2c(ccc3ccc(OC)cc23)C1=O (stereo not given),-3.1%
18,COc1ccc(C(=O)/C=C/c2ccncc2)cc1OC,38.4%
19,CC(C)CCCC(C)C1CCC2C3CCC4CC(O)C5(CC4(C)C3CCC12C)SCCS5 (stereo not given),10.9%
20,O=C(Oc1ccn(C2OC(CO)C(O)C2O)c(=O)c1)C12CC3CC(CC(C3)C1)C2 (stereo not given),11.6%

# Assay: NCI Yeast Anticancer Drug Screen. Data for the sgs1 mgt1 strain (AID 161);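 note: 0% = growth of cultures given vehicle only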
# Conditions: S. cerevisiae sgs1 mgt1 strain, at 50.0 µM, hits give high values
# Outline: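 Compounds are added to genetically altered yeast, and growth is compared with cultures given vehicle alone to give percent inhibition.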
row,Compound,growth inhibition
1,O=C1C(CN2CCCCC2)CCC1CN1CCCCC1 (stereo not given),30.8%
2,CC1CC[N-]CC1.CC1CC[N-]CC1.[Cl][Pt+2][Cl],-17.6%
3,COc1cc2c(c(OC)c1OC)-c1ccc(OC)c(=O)cc1C(NC(=O)CCCCCNc1ccc(N=[N+]=[N-])cc1[N+](=O)[O-])CC2 (stereo not given),45%
4,C(=N\NC1=NCCCN1)/c1ccc2ccccc2c1,-13.8%
5,C[n+]1c(/C=C\c2ccc(O)cc2)cc(C(N)=O)c2ccccc21,17.1%
6,Cc1ncc(CN2CSC(CCO)C2C)c(N)n1 (stereo not given),27.2%
7,Nc1cc(Cl)c(N)c(Cl)c1,-9.65%
8,N#Cc1cccc(-c2ccc(-c3ccccc3)o2)c1,27.1%
9,CC1CN=C(N(C(=O)Nc2ccc(Cl)c(Cl)c2)c2ccccc2)S1 (stereo not given),-5.7%
10,OCC1CC1c1ccccc1 (stereo not given),-6.4%
11,CCN(CC)C1=C(C)S(=O)(=O)C1c1ccc(C)cc1 (stereo not given),-8.85%
12,CN(C)c1ccc(C=Nc2cc(Cl)ccc2O)cc1,37.4%
13,Oc1ccc(C=NCCN=Cc2ccc(O)cc2)cc1,-14.8%
14,CCCOC(=O)c1ccnc(C(=O)OCCC)c1,-1.2%
15,CCn1c2ccc(C=O)cc2c2cc([N+](=O)[O-])ccc21,7.2%
16,c1ccc(C(N=NC(c2ccccc2)c2ccccc2)c2ccccc2)cc1,3.75%
17,CC1(C)C(=O)/C=C\C(=O)C(C)(C)C(=O)/C=C\C(=O)C(C)(C)C2=CC=C(O2)C(C)(C)C(=O)/C=C\C1=O,-2.4%
18,CNC1C(=O)C(C)C(O)(C(CC(C)C(O)/C=C/C=C/CNC(=O)C(C)(C)C(O)\C(C)=C/C=C\C=C\Cc2cnc(C)o2)OC)C12C(=O)OC2COC (stereo not given) (tested in a mixture with another compound),-7.75%
19,C=CCNC(=O)C(=O)NCC=C,-11.2%
20,O=C(Nc1ccccc1Cl)Nc1ccccc1Br,14.7%

row,Compound,growth inhibition
1,CS(=O)(=O)Oc1ncc(Cl)cc1Cl,-1.85%
2,O=[N+]([O-])c1ccc(OCCCCCBr)c(Cl)c1,70.3% (active)
3,COc1ccc(N/N=C2\CCOc3ccc(C)cc3C2=O)cc1,42.5%
4,Cc1ccc(S(=O)(=O)Oc2nc3nc4ccccc4nc3nc2OS(=O)(=O)c2ccc(C)cc2)cc1,3.7%
5,COc1ccn(C2OCCC(OC(C)=O)C2O)c(=O)n1 (stereo not given),6.25%
6,Cc1ccc(O)c(O)c1,-6.45%
7,CCc1ccc2[nH]nc(CCC(=O)O)c(=O)c2c1,-13.2%
8,O=C1Nc2ccccc2C2=C3CCCCC3=NNC12 (stereo not given),97.7% (active)
9,O=Cc1cccc(OC(=O)Nc2ccccc2)c1,24.5%
10,CCCN=C(C(C)=O)N(C)C,-14.9%
11,CC1SC2(C(=O)Nc3ccccc32)N(c2ccc(Cl)cc2)C1=O (stereo not given),-12.4%
12,CC(C)C1CCC(C)(C=O)C1 (stereo not given),-14.3%
13,Cc1cc2nc3n(c2cc1C)C(=O)c1cc2ccccc2cc1-3,3.1%
14,CC1=CC(C)(C)NC(=S)N1CCO,25.3%
15,Cc1cc2nc3c(=O)[nH]c(=O)nc-3n(CCOC(=O)CCC(=O)O)c2cc1C,10.5%
16,O=c1c(Cl)cc(Cl)cn1S(=O)(=O)c1ccc([N+](=O)[O-])cc1,98.9% (active)
17,COC(=O)C(=O)C1(C)CCc2c(ccc3ccc(OC)cc23)C1=O (stereo not given),-5.9%
18,COc1ccc(C(=O)/C=C/c2ccncc2)cc1OC,51.5%
19,CC(C)CCCC(C)C1CCC2C3CCC4CC(O)C5(CC4(C)C3CCC12C)SCCS5 (stereo not given),15.1%
20,O=C(Oc1ccn(C2OC(CO)C(O)C2O)c(=O)c1)C12CC3CC(CC(C3)C1)C2 (stereo not given),25.2%
